Results filed as inconclusive are left out. Calls of active or inactive are those of the source. The call rests on the fitted dose curve; in most records, active means well fitted curve in the direction sought with a large enough effect; inconclusive means small, poorly fitted or top-dose-only effect, or another doubt; inactive means no such curve, though single readings can be large; an effect the other way counts as inactive or inconclusive.
Tests used:
[1] = tested on: NIH3T3; assay: qHTS assay to identify novel small-molecules to repurpose for Merkel cell carcinoma treatment (AID 1296009); conditions: MCC and control cell lines, CellTiter-Glo viability, 72 h; at 44.8 µM (top of the series) unless noted; further: nearly all actives have a fitted effect of over 60% in size
Procedure, shortened: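 CellTiter-Glo luminescence after 72 hr compound exposure at 37 degree celsius gave cell viability. Libraries NPC and MIPE were run as 8- and 11-point dose responses; RLUs normalized to DMSO (negative) and no-cell (cytotoxicity) controls.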

[2] = tested on: C33A; assay: Primary qHTS to identify gynecologic anti-cancer compounds using libraries of approved drugs and bioactive compounds (AID 1345084); conditions: Gynecologic cancer cell panel viability, ATPlite luminescence, 48 h; series mostly up to 57.5 µM; further: on the % scale 0 is the no-effect control and ±100 the full control effect; nearly all actives have a fitted effect of over 55% in size
Procedure, shortened: (§1)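 Measured: luminescence after ATPlite addition (15 min, RT). Exposure: 48 h, 37 C, 5% CO2.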

[3] = tested on: CAOV3; assay: as above; conditions: Gynecologic cancer cell panel viability, ATPlite luminescence, 48 h; series mostly up to 57.5 µM
Procedure, shortened: as §1

[4] = tested on: CASKI; assay: as above; conditions: Gynecologic cancer cell panel viability, ATPlite luminescence, 48 h; series mostly up to 57.5 µM
Procedure, shortened: as §1

[5] = tested on: Es-2; assay: as above; conditions: Gynecologic cancer cell panel viability, ATPlite luminescence, 48 h; series mostly up to 57.5 µM
Procedure, shortened: as §1

[6] = tested on: HeLa; assay: as above; conditions: Gynecologic cancer cell panel viability, ATPlite luminescence, 48 h; series mostly up to 57.5 µM
Procedure, shortened: as §1

[7] = tested on: Hek293T; assay: as above; conditions: Gynecologic cancer cell panel viability, ATPlite luminescence, 48 h, control line for the selectivity index; series mostly up to 57.5 µM
Procedure, shortened: as §1

C=C(C)C(=O)O[C@H]1C[C@@](C)(OC(C)=O)[C@@]2(O)CC[C@@](C)(O)[C@H](OC(C)=O)[C@@]23OC(=O)C(COC)=C13
inactive: outcome [1] inactive [at 17.4 µM] | Potency [2] | Potency [3] | Potency [4] | Potency [5] | Potency [6] | Potency [7]

O=C1Nc2ccc(O)cc2O[C@H]1O[C@@H]1O[C@H](CO)[C@@H](O)[C@H](O)[C@H]1O
inactive: outcome [1] | Potency [2] | Potency [3] | Potency [4] | Potency [5] | Potency [6] | Potency [7]

CC(C)(O)c1ccc2c(c1)C(O)CC1C(C)(C(=O)O)CCCC21C (stereo not given)
inactive: outcome [1] | Potency [2] | Potency [3] | Potency [4] | Potency [5] | Potency [6] | Potency [7]

CC1CCC2C(C)(C)CC(C)(CO)C2(O)C1C(=O)O (stereo not given)
inactive: outcome [1] | Potency [2] | Potency [3] | Potency [4] | Potency [5] | Potency [6] | Potency [7]

O=C(/C=C/c1ccccc1)OCC1=CC[C@@H]2C(C(=O)O)=CO[C@@H](O[C@@H]3O[C@H](CO)[C@@H](O)[C@H](O)[C@H]3O)[C@H]12
inactive: outcome [1] inactive [at 17.4 µM] | Potency [2] | Potency [3] | Potency [4] | Potency [5] | Potency [6] | Potency [7]

O=C(/C=C/c1ccc(O)cc1)OCC1=C[C@@H](O)[C@@H]2C=CO[C@@H](O[C@@H]3O[C@H](CO)[C@@H](O)[C@H](O)[C@H]3O)[C@H]12
inactive: outcome [1] inactive [at 17.4 µM] | Potency [2] | Potency [3] | Potency [4] | Potency [5] | Potency [6] | Potency [7]

CC1(CO)CC[C@]2(C(=O)O[C@@H]3O[C@H](CO)[C@@H](O)[C@H](O)[C@H]3O)CC[C@]3(C)C(=CCC4[C@@]5(C)CC[C@H](O[C@@H]6O[C@H](C(=O)O)[C@@H](O)[C@H](O)[C@H]6O)C(C)(C)C5CC[C@]43C)C2C1 (stereo not given in full)
inactive: outcome [1] inactive [at 9.27 µM] | activity change, negative = cytotoxicity [2] 12.6% [at 11.6 µM] | activity change, negative = cytotoxicity [3] 12.9% [at 11.6 µM] | activity change, negative = cytotoxicity [4] -3.81% [at 11.6 µM] | activity change, negative = cytotoxicity [5] 8.61% [at 11.6 µM] | activity change, negative = cytotoxicity [6] 8.66% [at 11.6 µM] | activity change, negative = cytotoxicity [7] 11.3% [at 11.6 µM]

C[C@@H]1O[C@@H](O[C@H]2[C@H](OC(C#N)c3ccc(O)cc3)O[C@H](CO)[C@@H](O)[C@@H]2O)[C@H](O)[C@H](O)[C@H]1O (stereo not given in full)
inactive: outcome [1] inactive [at 17.4 µM] | Potency [2] | Potency [3] | Potency [4] | Potency [5] | Potency [6] | Potency [7]

N#CCc1ccc(O)cc1O[C@@H]1O[C@H](CO)[C@@H](O)[C@H](O)[C@H]1O
inactive: outcome [1] | Potency [2] | Potency [3] | Potency [4] | Potency [5] | Potency [6] | Potency [7]

C[C@@H]1CC[C@]2(C(=O)O[C@@H]3O[C@H](CO)[C@@H](O)[C@H](O)[C@H]3O)CC[C@]3(C)C(=CCC4[C@@]5(C)C[C@@H](O)[C@H](O)C(C)(C)C5CC[C@]43C)C2[C@]1(C)O (stereo not given in full)
inactive: outcome [1] inactive [at 17.4 µM] | Potency [2] | Potency [3] | Potency [4] | Potency [5] | Potency [6] | Potency [7]

CCC(NC(=O)CC(NC(=O)C(CO)NC(=O)C(CC)NC(=O)c1ccc[nH]1)c1ccccc1)C(=O)O (stereo not given)
inactive: outcome [1] inactive [at 17.4 µM] | Potency [2] | Potency [3] | Potency [4] | Potency [5] | Potency [6] | Potency [7]

O=C(/C=C/c1c(C(=O)O)[nH]c2cc(Cl)cc(Cl)c12)Nc1ccccc1
inactive: outcome [1] | Potency [2] | Potency [3] | Potency [4] | Potency [5] | Potency [6] | Potency [7]

CC(=O)O[C@@H]1[C@@H](OC(=O)/C=C/c2ccccc2)[C@H](C)O[C@@H](O[C@H]2[C@@H]3C=CO[C@@H](O[C@@H]4O[C@H](CO)[C@@H](O)[C@H](O)[C@H]4O)[C@@H]3[C@@]3(CO)O[C@@H]23)[C@@H]1OC(C)=O
inactive: outcome [1] inactive [at 17.4 µM] | Potency [2] | Potency [3] | Potency [4] | Potency [5] | Potency [6] | Potency [7]

CC1CC(=O)C2=C(O1)OC1(C)CCC3C(C)(C)C=CC(=O)C3(C)C1C2 (stereo not given)
inactive: outcome [1] | Potency [2] | Potency [3] | Potency [4] | Potency [5] | Potency [6] | Potency [7]

CCC[C@@H]1C[C@@H](C(=O)N[C@@H]([C@H]2O[C@H](SC)[C@H](O)[C@@H](O)[C@@H]2O)[C@@H](C)O)N(C)C1
inactive: outcome [1] | Potency [2] | Potency [3] | Potency [4] | Potency [5] | Potency [6] | Potency [7]

O=S(=O)(Nc1ccc(C(O)(C(F)(F)F)C(F)(F)F)cc1)c1cccs1
inactive: outcome [1] | Potency [2] | Potency [3] | Potency [4] | Potency [5] | Potency [6] | Potency [7]

C[C@H]1[C@H](C)CC[C@]2(C(=O)O)CC[C@]3(C(=O)O)C(=CCC4[C@@]5(C)CC[C@H](O[C@@H]6O[C@H](C)[C@@H](O)[C@H](O)[C@H]6O)C(C)(C)C5CC[C@]43C)[C@H]12 (stereo not given in full)
inactive: outcome [1] inactive [at 17.4 µM] | Potency [2] | Potency [3] | Potency [4] | Potency [5] | Potency [6] | Potency [7]

CCOC(=O)[C@H](CCc1ccccc1)N[C@@H](C)C(=O)N1C2CCCCC2C[C@H]1C(=O)O (stereo not given in full)
inactive: outcome [1] | Potency [2] | Potency [3] | Potency [4] | Potency [5] | Potency [6] | Potency [7]

COc1cc([C@H]2OC[C@@H]3[C@@H](c4ccc(O[C@@H]5O[C@H](CO)[C@@H](O)[C@H](O)[C@H]5O)c(OC)c4)OC[C@]23O)ccc1O
inactive: outcome [1] inactive [at 17.4 µM] | Potency [2] | Potency [3] | Potency [4] | Potency [5] | Potency [6] | Potency [7]

CC(C)C1=CC2=CCC3[C@](C)(CCC[C@@]3(C)C(=O)O)C2CC1O (stereo not given in full)
inactive: outcome [1] | Potency [2] | Potency [3] | Potency [4] | Potency [5] | Potency [6] | Potency [7]

Source: PubChem BioAssay (NCATS)
